Assay outcomes (PubChem)
Many of the other results were omitted from the sample, so hits are more common in it than they were.
BL2 CD40 inh: CD40 pathway inhibition in BL2 cells; BL2 NF-kB luciferase reporter, CD40L-induced, 4 h; inhibition, % at 10 µM; hit rate 0.94% among 83,000; AID 1053188;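 active = mean inhibition of at least 50% with a set share of replicates also reaching that level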
Each line names hits and unclear results; the compound was inactive in the other large screens; [ ] = dose if it differs, or a comment.

O=C(CCN1CCCCC1)c1ccc2c(c1)OCCO2	none
CN1CCc2nc3ccccc3c(C(=O)OCC(=O)N(CCC#N)c3ccccc3)c2C1	none
O=C(NCc1ccco1)c1ccc(CN2CCOCC2)cc1	none
Cc1ccccc1NC(=O)c1ccc(F)c(S(=O)(=O)N2CCCCC2)c1	none
N#C[C@@H]1[C@H](c2ccc(C#Cc3ccccc3F)cc2)[C@@H](CO)N1C(=O)C1CCCC1	BL2 CD40 inh 94
CNC(=O)OCc1nc(SSC(C)(C)C)n(C)c1COC(=O)NC	BL2 CD40 inh 96
O=C(C1CCCC1)N1CC(=O)N2[C@H](C1)[C@@H](c1ccc(C#CCc3ccccc3)cc1)[C@@H]2CO	BL2 CD40 inh 51.1
CCN(CC)CCCNc1nc2ccccc2c2[nH]c3ccc(OC)cc3c12	BL2 CD40 inh 103.3
O=C(O)c1cc(-c2ccccc2)nc2ccccc12	none
Cc1nn(CC(=O)Nc2ccccc2)c(=O)c2ccccc12	none
N#C[C@@H]1[C@H](c2ccc(C#Cc3ccc(F)cc3)cc2)[C@@H](CO)N1C(=O)C1CCCC1	BL2 CD40 inh 87.4
Cc1ccc(C)c(NC(=O)CN(C)C(=O)CSCc2c(C)noc2C)c1	BL2 CD40 inh 28.8
O=C(N/N=C/c1ccc2c(c1)OCO2)c1ccc2c(c1)OCO2	none
COc1ccc(S(=O)(=O)Nc2ccc3c(c2)N(C(C)=O)CCC3)cc1	none
C[C@@H]1CN([C@@H](C)CO)C(=O)Cc2cc(NS(=O)(=O)c3ccc(F)cc3)ccc2O[C@H]1CN(C)Cc1ccc(C(F)(F)F)cc1	BL2 CD40 inh 72.4
C=C(CN(C)C)C(=O)c1cc(C)ccc1C	BL2 CD40 inh 91
Cc1cc(C(=O)Nc2sc3c(c2C#N)CCCC3)no1	none
COc1ccc(C#Cc2ccc3c(c2)[C@@H]2[C@@H](CCN2C(=O)C2CCCC2)[C@@H](CO)N3)cc1	none
CCOC(=O)N1CCN(Cc2ccc(O)c3ncccc23)CC1	BL2 CD40 inh 65
O=C(c1ccco1)N1CCN(C(=O)C(c2ccccc2)c2ccccc2)CC1	none
O=C(COC(=O)COc1ccccc1)Nc1cccnc1Cl	none
CCOC(=O)Cc1csc(NC(=O)c2c(O)c3ccccc3n(CC(C)C)c2=O)n1	none
COc1cc(/C=N/n2cnnc2)ccc1OC(=O)c1ccncc1	BL2 CD40 inh 65.0
Cc1cc(C)cc(C(=O)NCC(=O)OCc2cc([N+](=O)[O-])cc3c2OCOC3)c1	none
O=C(C[C@H]1C[C@@H]2c3cc(NC(=O)Nc4ccc(C(F)(F)F)cc4)ccc3O[C@@H]2[C@@H](CO)O1)NCc1cc(F)ccc1F	none
Cc1cc(C(=O)NCCCC(=O)O)c(C)o1	none
c1ccc(CCNc2ccc3nncn3n2)cc1	none
Cc1cc(C(=O)OCC(=O)NCCc2ccccc2)c(C)o1	none
O=C(Cc1ccccc1)N1CC[C@@H]2[C@H](CO)Nc3ccc(-c4cccc(F)c4)cc3[C@@H]21	none
O=c1[nH]c(C(F)(F)F)nc2ccccc12	none
COc1cccc(NC(=O)N2[C@@H]3CNC[C@H]2C3c2ccc(-c3ccccc3)cc2)c1 (stereo not given in full)	none
CCS(=O)(=O)N1Cc2ccccc2CC1C(=O)Nc1nc2ccccc2[nH]1 (stereo not given)	none
COCCNC(=O)c1csc(Nc2cccc3ccccc23)n1	none
Cc1noc(C)c1S(=O)(=O)N(C)C[C@H]1OCc2cnnn2CCCC(=O)N([C@H](C)CO)C[C@@H]1C	none
CN(C)S(=O)(=O)c1cccc(-c2cn3ccccc3n2)c1	none
O=C(c1cc(-c2ccc(O)cc2)on1)N1CCCCCC1	none
Nc1nc(-c2ccco2)nn1C(=O)CCc1ccccc1	none
CCOC(=O)c1cc2c(ccn2C)n1Cc1ccc(C#N)cc1	BL2 CD40 inh 54.9
O=C(CN1CCCC1)N1c2ccccc2C=Cc2ccccc21	none
COC(=O)c1cscc1S(=O)(=O)Cc1ccccc1	none
CCCC(O)C#Cc1cnc2c(c1)C(=O)N([C@H](C)CO)C[C@H](C)[C@H](CN(C)S(=O)(=O)c1ccc(C)cc1)O2 (stereo not given in full)	none
O=C(CCn1c(=O)oc2ccccc21)NCCCN1CCN(c2ccc(F)cc2)CC1	none
CCNC(=O)[C@@H]1[C@@H](CO)[C@@H]2Cn3c(ccc(-c4ccccc4F)c3=O)[C@@H]2N1CC1CC1	none
C[C@@H]1CN([C@@H](C)CO)C(=O)c2cc(NS(=O)(=O)c3cn(C)cn3)ccc2O[C@@H](C)CCCCO[C@H]1CN(C)Cc1ccc2c(c1)OCO2	none
O=C(NNS(=O)(=O)c1ccc(F)cc1)c1ccccc1	none
CCOC(=O)c1cc2c(ccn2C)n1Cc1ccc(Cl)cc1	none
c1ccc2c(Nc3nc(-c4ccncc4)nc4ccccc34)cccc2c1	none
CN1c2ccc(Br)cc2[C@H]2[C@H](CCN2C(=O)C2CCCCC2)[C@@H]1CO	none
CCc1cnc(N2[C@H](C#N)[C@@H](c3ccc(C#Cc4ccccc4F)cc3)[C@H]2CO)s1	none
Cn1nc(C(F)(F)F)c(C#N)c1N1CCN(c2ccccc2)CC1	none
O=C(CN1C(=O)C2CCCCC2C1=O)Nc1nc2ccc(F)cc2s1 (stereo not given)	none
CN(c1ccccc1)S(=O)(=O)c1cccc(C(=O)NCCc2c[nH]c3ccccc23)c1	none
CC(C)C#Cc1ccc([C@H]2[C@@H](CO)N(C(=O)c3ccccn3)[C@H]2C#N)cc1	BL2 CD40 inh 60[25 µM]
S=C(CSc1ccccc1)Nc1cccc2ccccc12	none
Cc1nc(NC(=O)C2CCCC2)sc1Cc1ccc2c(c1)OCO2	none
Cc1nnc(NC(=O)c2cc3ccccc3o2)s1	none
Cc1ccc(C)c(C(=O)c2c(C)nc3sccn23)c1	none
Cc1ccccc1COC(=O)CCCC1=NS(=O)(=O)c2ccccc2N1	none
CCc1csc(N2[C@H](C#N)[C@@H](c3ccc(-c4ccc(F)cc4)cc3)[C@@H]2CO)n1	none
COC(=O)c1ccccc1NC(=O)C(CCS(C)(=O)=O)NC(C)=O (stereo not given)	none
